From PubChem BioAssay
This is a sample that favours compounds with a hit; in the whole collection about 0.46% have one here.
TsaE inh – YjeE (TsaE) inhibition, E. coli | P0AF67 | purified YjeE enzyme, qHTS inhibition assay | Potency, µM | 0.05% of 71,000 active | AID 605
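Purified YjeE (10 uM) with BODIPY Texas Red-labeled ADP probe (2 uM); compounds pin-transferred, 15 min at room temperature. Binding inhibition read as decreased fluorescence polarization; ADP titration as control.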
USP2a inhib – USP2a (human) protease inhibition | O75604 | USP2a enzymatic assay, qHTS inhibition | Potency, µM (highest dose often 38.3 µM), inactives show at the highest dose activity change, negative = inhibition, actives largely listed as inhibitors | 0.1% of 60,000 active | AID 927; further: potency means the concentration at half of the fitted maximal effect; nearly all actives have a fitted effect of over 60% in size
Target sequence (O75604 whole entry, looked up): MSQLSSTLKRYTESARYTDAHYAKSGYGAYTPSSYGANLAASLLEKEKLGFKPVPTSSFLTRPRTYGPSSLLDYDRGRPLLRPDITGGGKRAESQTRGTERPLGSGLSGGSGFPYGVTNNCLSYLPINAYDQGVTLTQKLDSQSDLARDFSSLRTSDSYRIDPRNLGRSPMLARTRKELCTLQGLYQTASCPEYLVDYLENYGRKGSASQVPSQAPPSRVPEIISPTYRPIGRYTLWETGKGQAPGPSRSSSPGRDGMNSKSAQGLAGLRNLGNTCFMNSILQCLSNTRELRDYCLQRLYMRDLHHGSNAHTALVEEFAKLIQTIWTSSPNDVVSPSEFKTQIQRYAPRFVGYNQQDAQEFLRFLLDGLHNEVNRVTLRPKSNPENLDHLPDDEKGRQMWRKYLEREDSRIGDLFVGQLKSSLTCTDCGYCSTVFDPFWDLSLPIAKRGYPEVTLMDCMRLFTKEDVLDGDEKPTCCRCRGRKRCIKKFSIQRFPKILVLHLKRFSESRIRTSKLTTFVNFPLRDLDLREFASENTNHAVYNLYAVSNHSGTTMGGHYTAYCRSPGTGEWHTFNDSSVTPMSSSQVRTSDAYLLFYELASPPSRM
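Inhibition is measured in a cell-free coupled assay with 20 nM USP2 core, 20 nM Ub-PLA2 and 20 uM NBD C6-HPC, 2.5 h incubation. Activity normalized to NEM control.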
BRCT inh green – blocks human BRCA1 BRCT binding to phosphopeptide, green readout. Potency, µM (highest dose often 76.9 µM), without a hit: at the highest dose activity change, negative = inhibition, hits mostly inhibitors. 0.05% of 75,000 active. AID 875. P38398. BRCA1 BRCT-phosphopeptide binding, green fluorescence polarization;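 further: potency means the concentration at half of the fitted maximal effect; plate controls were peptide without protein for full effect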
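Compounds were incubated for 12 min at room temperature with a complex of 100 nM fluorescein-tagged pBACH1 decapeptide and 250 nM His-tagged BRCT protein. Buffer was phosphate pH 7.3 with EDTA, DTT and Tween 20. Disruption of binding lowers the polarization signal.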
Hsp90 Hop PPI – changes Hsp90-Hop TPR2A binding signal, up or down. AlphaScreen TPR2A-His6 binding biotin-Hsp90 C-terminal peptide. Potency, µM (doses to about 57 µM), inactives show top-dose activity change, negative = inhibition. 0.44% of 71,000 active; active means well fitted curve in either direction with a large enough effect; inconclusive means small, poorly fitted or top-dose-only effect, or another doubt; further: potency means the concentration at half of the fitted maximal effect; on the % scale 0 is the no-effect control and ±100 the full control effect
BRCT PPI red – BRCT-phosphoprotein interaction inhibition (red fluorophore) | P38398 | Potency, µM (titrated, usually from 76.9 µM), for the others: at the top dose activity change, negative = inhibition, hits mostly inhibitors | BRCT-phosphopeptide binding, red fluorescence polarization | 0.03% of 75,000 active | AID 892; further: on the % scale 0 is the no-effect control and ±100 the full control effect
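Fluorescence polarization: 100 nM His-tagged BRCA1 BRCT with 100 nM TAMRA-labelled phospho-BACH1 decapeptide, phosphate buffer pH 7.3 with 150 mM NaCl, DTT, 0.01% Tween 20; 12 min RT. Binding inhibition seen as FP decrease.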
Hsp90-TPR2A inh – confirmation and counter-screen of Hsp90 TPR2A co-chaperone interaction disrupters. AlphaScreen TPR2A-His6 / biotin-Hsp90 peptide binding. 100% of 45 active. AID 632. shares compounds with Hsp90 Hop PPI. activity, negative = inhibition, % at 40 µM or 46 µM, hits read low;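 active means compound lowering the Hsp90 and TPR2A binding signal, whether or not the linker counterscreen also flagged it as an artifact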
Starred values were filed as active, the others as inactive; i = inactive; u = inconclusive; x = no result shown; ! = repeats disagree; [ ] = another dose, or the depositor's remark. Unless noted, the call rests on the fitted dose curve; in most records, active means well fitted curve in the direction sought with a large enough effect; inconclusive means small, poorly fitted or top-dose-only effect, or another doubt; inactive means no such curve, though single readings can be large; an effect the other way counts as inactive or inconclusive.

SMILES	TsaE inh	USP2a inhib	BRCT inh green	Hsp90 Hop PPI	BRCT PPI red	others
CSc1nc(N)c2ncn([C@H]3O[C@H](COP(=O)(O)OP(=O)(O)OP(=O)(O)O)[C@@H](O)[C@@H]3O)c2n1	79µM*	x	-5%	-3%	-1%
NC(=S)NCCC[C@@H](N)C(=O)O	i	-6%	-3%	-6%	-3%
Cc1cc(Nc2ccc(O)cc2)ccc1N	100µM*	x	-1%	u	-4%
COc1ccc2c(c1)[n+]([O-])c(/C(C)=N/NC(N)=S)c(C)[n+]2[O-]	i	x	0%[15.4 µM]	-4%[11 µM]	0%[15.4 µM]
O=S(=O)(O)c1ccc2c(N=Nc3cccc4ccccc34)c(O)c(S(=O)(=O)O)cc2c1	i	x	-25%[15.4 µM]	-29%[11 µM]	-18%[15.4 µM]
O=C(Nc1nc(-c2ccc(Cl)s2)cs1)c1cccs1	i	22%	11%	17%	0%
CN(C)c1ccc(N=Nc2cccc3ccoc23)cc1	i	x	1%[15.4 µM]	4µM*	-2%[15.4 µM]
CN(C)CCCNc1cc(O)c2c(c1O)C(=O)c1ccccc1C2=O	i	x	-1%[15.4 µM]	u	u
Cc1cccc(NS(=O)(=O)c2ccc(Cl)c(C(=O)O)c2)c1	x	x	-1%	x	1%
O=C1OC(=O)[C@@H]2[C@@H]1[C@@H]1CC[C@H]2O1	i	-1%	-3%	u	-1%
C=Cc1c(C)c2cc3nc(cc4[nH]c(cc5nc(cc1[nH]2)C(C)=C5CCC(=O)O)c(CCC(=O)OC)c4C)[C@@]1(C)C3=CC=C(C(=O)OC)[C@H]1C(=O)OC (tested in a mixture with another compound)	i	67%[17.1 µM]	-1%[34.4 µM]	0.25µM*	-1%[34.4 µM]
Nc1nc(N)c2nc(CNc3ccc(C(=O)N[C@H](CCC(=O)O)C(=O)O)cc3)cnc2n1	i	1%	-1%	-4%	1%
CC(C)(C)CC(C)(C)c1ccc(O)c(Cc2ccc(Cl)cc2Cl)c1	x	10µM*	1%[3.08 µM]	x	-1%
Nc1nc(-c2ccco2)c(-c2ccco2)s1	i	16%	-14%	u	-20%
NC(=O)C1=CN([C@@H]2O[C@@H](COP(=O)(O)OP(=O)(O)OC[C@@H]3O[C@H](n4cnc5c(N)ncnc54)[C@@H](OP(=O)(O)O)[C@@H]3O)[C@H](O)[C@@H]2O)C=CC1	i	6%	-5%	-11%	2%
COc1cc(C(=O)O[C@@H]2CC(C)=CC[C@@]3(C)CC[C@](O)(C(C)C)[C@H]23)ccc1O	i	x	x	-5%	x
COc1ccc(C(NC(C)=O)c2ccc3cccnc3c2O)c(OC)c1 (stereo unspecified)	i	13%	2%	16µM*	1%
Brc1ccc(-c2nn3c(-c4ccccn4)nnc3s2)o1	i	18%	1%	7.9µM*	-2%	Hsp90-TPR2A inh=-99*[alpha-screen platform artifact]
C=C1c2cccc(O)c2C(O)=C2C(=O)[C@@]3(O)C(O)=C(C(N)=O)C(=O)[C@@H](N(C)C)[C@@H]3[C@@H](O)[C@H]12	i	62%[17.1 µM]	-9%[34.4 µM]	u	-20%[34.4 µM]
COc1ccc2c(c1)[C@]1(C)CCC[C@](C)(CO)[C@@H]1CC2	i	x	x	0%	x
CC(C)c1nc2oc3c(=O)[nH]cnc3c2c2c1CCC2	i	1.6µM*	-4%	-3%	-1%
c1ccc(-c2nn3c(-c4ccncc4)nnc3s2)nc1	i	6%	-5%	u	-4%
Cc1ccc(NC(=O)CCCCCC2NC(=O)NC2C)cc1 (stereo unspecified)	i	0%	2%	0.013µM*	0%	Hsp90-TPR2A inh=-99*[alpha-screen platform artifact]
COCCn1c(=O)c(-c2cn(C)c3ccccc23)nc2cnc(Oc3ccccc3)nc21	i	89%	-4%	3.2µM*	0%
CCN(CC)C(=O)c1sc2nc(-c3ccccn3)[nH]c(=O)c2c1C	i	6%	2%	7.9µM*	-1%	Hsp90-TPR2A inh=-99*[alpha-screen platform artifact]
SMILES	TsaE inh	USP2a inhib	BRCT inh green	Hsp90 Hop PPI	BRCT PPI red	others
Cc1cc2nc3c(=O)[nH]c(=O)nc-3n(CC(O)C(O)C(O)CO)c2cc1C (stereo unspecified)	i	63%	13µM*!	-6%	-9%
CCC(C)Nc1ccc(NC(C)CC)cc1 (stereo unspecified)	100µM*	x	0%	u	-8%
CSc1ncnc2nc[nH]c12	i	x	-1%	-2%	-2%
c1ccc(-c2nc3ccccc3o2)nc1	i	-6%	-2%	-10%	-2%
Cc1nn(-c2ccc(S(=O)(=O)O)cc2)c(O)c1N=Nc1ccc(-c2ccc(N=Nc3ccc4c(S(=O)(=O)O)cc(S(=O)(=O)O)c(N)c4c3O)c(O)c2)cc1O.[Cu].[Cu]	u	x	6.3µM*	-16%[11 µM]	2.5µM*
COc1ccc2nc3c(cc2c1)c(NC(=O)c1cccs1)nn3CC(C)C	i	24%	-1%	25µM*	0%
CN1CCC(CNC(=O)c2ccc(Cc3nc4ccccc4[nH]3)cc2)CC1	x	x	0%	x	-2%
COC(=O)[C@H]1[C@@H]2C[C@H]3c4[nH]c5ccccc5c4CCN3C[C@@H]2CC[C@@H]1O	i	x	x	-3%	x
Cc1ccc(-n2nc3c([n+]2[O-])CCc2c-3no[n+]2[O-])cc1	i	2µM*	-2%	-1%	-1%
O=C(O)c1ccc(N[C@H](c2ccccc2)c2ccc3cccnc3c2O)cc1	i	x	-1%[15.4 µM]	-19%[11 µM]	0%[15.4 µM]
Cc1ccc(NCC(O)C(O)C(O)CO)cc1C (stereo unspecified)	i	-1%	0%	-5%	-1%
CC[C@H](C)[C@@H]1O[C@]2(CC[C@@H]1C)C[C@H]1C[C@H](CC=C(C)[C@@H](O[C@H]3C[C@H](OC)[C@H](O[C@H]4C[C@H](OC)[C@H](O)[C@H](C)O4)[C@H](C)O3)[C@@H](C)C=CC=C3CO[C@@H]4[C@@H](O)C(C)=C[C@H](C(=O)O1)[C@@]34O)O2	i	22%	-1%	-23%	-2%
O=C(Nc1sc2c(c1C(=O)O)CCCC2)c1cccs1	i	-3%	-1%	1%	0%
CC1=CC(C#N)(C#N)C(C#N)(C#N)C(c2ccccc2)N1 (stereo unspecified)	50µM*	2%	-6%	3.2µM*	-17%
Oc1ccc([C@@H]2CNCc3sccc32)cc1O	i	-3%	-2%	-25%	1%
O=S1(=O)Nc2c(ccc3cccnc23)-c2ccccc21	i	19%	-1%	3.2µM*	-2%
N#C[C@@H](Cc1ccc(O)c(O)c1)C(=O)N1CCc2ccccc21	i	0%	-4%	6.3µM*	1%
COc1cc(-c2ccc(N=Nc3ccc4c(S(=O)(=O)O)cc(S(=O)(=O)O)c(N)c4c3O)c(OC)c2)ccc1N=Nc1ccc2c(S(=O)(=O)O)cc(S(=O)(=O)O)c(N)c2c1O	50µM*	77%[17.1 µM]	40µM*!	4µM*!	u
